The panel holds about 83,000 compounds, 20% with a hit somewhere; the sample as a whole holds those more often.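 Cell lines were cultured in 96-well plates, exposed to a single compound concentration, and assessed for percent growth 48 hours later.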 Activity calls are given as the source filed them. Rule for the calls: active = growth percent below 10; inactive = the rest.

One assay has as its system MCF7 breast. The experiment in a line: NCI-60 one-dose screen, 48 h (100 = growth as untreated, 0 = no growth, -100 = all killed). To be noted: 10 µM unless noted.
For the molecule `O=[N+]([O-])c1cc([N+](=O)[O-])c(NN=C(c2ccc(O)cc2)c2ccc(O)cc2)cc1Cl`, the growth is -65.4% (active). Same read-out and setting: under `Cc1cc(SC#N)ncn1` stands 93.3% (inactive). Still for that read-out and setting: under `O=C(N/N=C/c1c(Cl)cccc1Cl)c1cccc(Nc2ccnc(C(F)(F)F)c2)c1` stands 66.1% (inactive); under `O=[N+]([O-])c1cc([N+](=O)[O-])c(C(F)(F)F)cc1NN=C(c1ccc(O)cc1)c1ccc(O)cc1`, -10.1% (active). The same measure, in the same setting: the value for `N/C(=N\c1nc2ccccc2[nH]1)NC(=O)Cc1cccc2ccccc12` was 59.4% (inactive). In the case of `CCN(CC)CCCC(C)Nc1ccnc2cc(Cl)c(SCc3ccccc3)cc12` (stereo unspecified), the growth is -49.5% (active). Same read-out and setting: under `O=C(Oc1ccc(Cl)cc1[N+](=O)[O-])Oc1ccc(Cl)cc1[N+](=O)[O-]` stands 103% (inactive); under `C[C@@H](NC(=O)[C@@H](CC(=O)N1CCC(N2CCCCC2)CC1)N1C(=O)[C@@H](N2C(=O)OC[C@@H]2c2ccccc2)[C@H]1/C=C/c1cccc(Cl)c1)c1ccccc1`, 20.8% (inactive); under `COc1ccc2c3ccnc(C(F)(F)F)c3n(CCCCN)c2c1`, 35.5% (inactive). Still for that read-out and setting: the value for `CCOC(=O)c1c[nH]c2cc(OCC3CC3)c(OCC3CC3)cc2c1=O` was 104% (inactive); that for `COc1ccc(-c2nc3ccccn3c2/C=C/C(=O)c2cc(OC)c(OC)c(OC)c2)cc1OC` was 4.01% (active); that for `COc1cc(C)cc2oc3oc(=O)c(C(=O)c4cc5cc(Br)ccc5o4)cc3c(=O)c12` was 101% (inactive).

As for `COc1ccc(OC)c([N+](=O)[O-])c1C(=O)CNC(C)=O`, the growth was 92.7% (inactive). On to `COc1cc(C(=O)/C=C/c2c(-c3ccc(F)cc3)nc3sccn23)cc(OC)c1OC`, for which the growth is -8.44% (active). Same read-out and setting: the value for `CC(C)c1ccc(C(=O)Nc2nc3ccc(O)cc3s2)cc1` was 9.03% (active); that for `C=C(C)C1CCC2(C(=O)O)CCC3(C)C(CCC4C5(C)CCC(OC(=O)NCc6ccccc6)C(C)(C)C5CCC43C)C12` (stereo unspecified) was 35.9% (inactive); that for `CCOC(=O)c1ccc2nc(-c3c(C)nn(-c4ccccc4)c3N3CCOCC3)[nH]c2c1` was 88.6% (inactive).

For the molecule `Nc1nc(SCc2cccc([N+](=O)[O-])c2)c2[nH]cnc2n1`, the growth was 88% (inactive).

Turning to `COc1ccc2nc3c(cc2c1)C(=O)CC(c1ccccc1)C3` (stereo unspecified), the growth is 56.2% (inactive). On the same count and under the same terms, the value for `CCCC[C@@H](C=O)NC(=O)[C@H](CC(C)C)NC(=O)[C@H](CC(C)C)NC(=O)OCc1ccccc1` was 0.513% (active); that for `O=C(N/N=C/c1ccc([N+](=O)[O-])cc1)c1ccc(Br)o1` was 71.2% (inactive). `NC1=NC(=O)NC1(c1ccccc1)c1ccccc1`: the growth was 99.8% (inactive). The same measure, in the same setting: under `CSc1nc2sc3cc(Cl)c(Cl)cc3n2c(=N)c1C#N` stands 60.5% (inactive); under `Cn1c(=O)c(C#N)c(-c2ccco2)n2c(S(=O)(=O)Cc3ccccc3)nnc12`, 74.9% (inactive). The same measure, in the same setting: the value for `Nc1ccc2c(c1)Cc1cc(NC(=O)C(F)(F)F)ccc1-2` was 60.1% (inactive); that for `NC(=O)c1c(NC(=O)COC(=O)Cc2ccccc2F)sc2c1CCC2` was 88.8% (inactive); that for `Cc1cccc([N+](=O)[O-])c1I` was 114% (inactive). The same measure, in the same setting: the value for `COc1ccc2nc3ccccc3c(NCCNCCO)c2c1` was 2.08% (active); that for `Cc1cc(NN=C(c2ccc(O)cc2)c2ccc(O)cc2)c([N+](=O)[O-])cc1[N+](=O)[O-]` was 32% (inactive); that for `N#Cc1c(Cl)nc(SCC2CO2)nc1-c1ccccc1` (stereo unspecified) was 83.9% (inactive). In the case of `CCCCCCCCCCCCCCNC(=O)Nc1ccc(Cl)c(Cl)c1`, the growth is 30% (inactive). Consider `O=C1NC(=O)c2cc([N+](=O)[O-])cc3cccc1c23`, for which the growth is 90% (inactive). Still for that read-out and setting: the value for `CCN(CC)CCSC(=O)C(O)(c1ccccc1)C1CCCC1` (stereo unspecified) was 114% (inactive). The same measure, in the same setting: the value for `CCC(Br)(CC)C(=O)c1ccc(OCC(=O)O)c(Cl)c1Cl` was 92.8% (inactive); that for `COc1ccc(C2CC(c3cc(OC)c(OC)c(OC)c3)=NN2C(C)=O)cc1OCC(=O)Nc1nc2ccc(C(F)(F)F)cc2s1` (stereo unspecified) was 65% (inactive).

The next assay has as its system HCT-116 colon. Described as above. To be noted: 10 µM unless noted.
Consider `O=[N+]([O-])c1cc([N+](=O)[O-])c(NN=C(c2ccc(O)cc2)c2ccc(O)cc2)cc1Cl`, for which the growth was -91.1% (active). The same measure, in the same setting: the value for `Cc1cc(SC#N)ncn1` was 99.5% (inactive); that for `O=C(N/N=C/c1c(Cl)cccc1Cl)c1cccc(Nc2ccnc(C(F)(F)F)c2)c1` was 77.2% (inactive).

Take `O=[N+]([O-])c1cc([N+](=O)[O-])c(C(F)(F)F)cc1NN=C(c1ccc(O)cc1)c1ccc(O)cc1`: the growth is -82.4% (active). Turning to `N/C(=N\c1nc2ccccc2[nH]1)NC(=O)Cc1cccc2ccccc12`, the growth is 67.4% (inactive). The same measure, in the same setting: under `CCN(CC)CCCC(C)Nc1ccnc2cc(Cl)c(SCc3ccccc3)cc12` (stereo unspecified) stands -67.8% (active). On the same count and under the same terms, under `O=C(Oc1ccc(Cl)cc1[N+](=O)[O-])Oc1ccc(Cl)cc1[N+](=O)[O-]` stands 113% (inactive); under `C[C@@H](NC(=O)[C@@H](CC(=O)N1CCC(N2CCCCC2)CC1)N1C(=O)[C@@H](N2C(=O)OC[C@@H]2c2ccccc2)[C@H]1/C=C/c1cccc(Cl)c1)c1ccccc1`, 53.7% (inactive); under `COc1ccc2c3ccnc(C(F)(F)F)c3n(CCCCN)c2c1`, 16.5% (inactive). For the molecule `CCOC(=O)c1c[nH]c2cc(OCC3CC3)c(OCC3CC3)cc2c1=O`, the growth is 111% (inactive).

Regarding `COc1ccc(-c2nc3ccccn3c2/C=C/C(=O)c2cc(OC)c(OC)c(OC)c2)cc1OC`, the growth is 10.3% (inactive). Consider `NC(=S)Cc1ccccc1`, for which the growth was 104% (inactive). As to `CC(C)C1=NOC(=O)C1=Cc1cn(-c2ccccc2)nc1-c1cccc([N+](=O)[O-])c1`, the growth was 34.7% (inactive). With `O=c1c2c3c(sc2n2cnnc2n1Cc1ccccc1)CCCC3`, the growth is 122% (inactive). The same measure, in the same setting: the value for `COc1cc(C)cc2oc3oc(=O)c(C(=O)c4cc5cc(Br)ccc5o4)cc3c(=O)c12` was 99.7% (inactive); that for `COc1ccc(OC)c([N+](=O)[O-])c1C(=O)CNC(C)=O` was 106% (inactive). On the same count and under the same terms, under `COc1cc(C(=O)/C=C/c2c(-c3ccc(F)cc3)nc3sccn23)cc(OC)c1OC` stands 23.3% (inactive); under `CC(C)c1ccc(C(=O)Nc2nc3ccc(O)cc3s2)cc1`, 39.6% (inactive); under `C=C(C)C1CCC2(C(=O)O)CCC3(C)C(CCC4C5(C)CCC(OC(=O)NCc6ccccc6)C(C)(C)C5CCC43C)C12` (stereo unspecified), 18% (inactive).

Consider `CCOC(=O)c1ccc2nc(-c3c(C)nn(-c4ccccc4)c3N3CCOCC3)[nH]c2c1`, for which the growth is 93.2% (inactive).

For the molecule `Nc1nc(SCc2cccc([N+](=O)[O-])c2)c2[nH]cnc2n1`, the growth was 101% (inactive). The same measure, in the same setting: under `COc1ccc2nc3c(cc2c1)C(=O)CC(c1ccccc1)C3` (stereo unspecified) stands 11.1% (inactive); under `CCCC[C@@H](C=O)NC(=O)[C@H](CC(C)C)NC(=O)[C@H](CC(C)C)NC(=O)OCc1ccccc1`, -58.5% (active); under `O=C(N/N=C/c1ccc([N+](=O)[O-])cc1)c1ccc(Br)o1`, 99.4% (inactive).

On to `NC1=NC(=O)NC1(c1ccccc1)c1ccccc1`, for which the growth was 99.9% (inactive). The same measure, in the same setting: under `CSc1nc2sc3cc(Cl)c(Cl)cc3n2c(=N)c1C#N` stands 100% (inactive); under `Cn1c(=O)c(C#N)c(-c2ccco2)n2c(S(=O)(=O)Cc3ccccc3)nnc12`, 75.8% (inactive).

Take `Nc1ccc2c(c1)Cc1cc(NC(=O)C(F)(F)F)ccc1-2`: the growth is 108% (inactive). With `NC(=O)c1c(NC(=O)COC(=O)Cc2ccccc2F)sc2c1CCC2`, the growth was 114% (inactive).

As to `Cc1cccc([N+](=O)[O-])c1I`, the growth is 112% (inactive). Same read-out and setting: under `Cc1cc(NN=C(c2ccc(O)cc2)c2ccc(O)cc2)c([N+](=O)[O-])cc1[N+](=O)[O-]` stands 28.6% (inactive); under `N#Cc1c(Cl)nc(SCC2CO2)nc1-c1ccccc1` (stereo unspecified), 88.8% (inactive). On the same count and under the same terms, the value for `O=C1NC(=O)c2cc([N+](=O)[O-])cc3cccc1c23` was 107% (inactive); that for `CCN(CC)CCSC(=O)C(O)(c1ccccc1)C1CCCC1` (stereo unspecified) was 109% (inactive). Same read-out and setting: the value for `CCC(Br)(CC)C(=O)c1ccc(OCC(=O)O)c(Cl)c1Cl` was 102% (inactive); that for `COc1ccc(C2CC(c3cc(OC)c(OC)c(OC)c3)=NN2C(C)=O)cc1OCC(=O)Nc1nc2ccc(C(F)(F)F)cc2s1` (stereo unspecified) was 30.5% (inactive).
